Screening data (PubChem BioAssay)
Pf Dd2 growth – qHTS Primary assay for Inhibitors of Plasmodium falciparum Dd2 growth in vitro; P. falciparum Dd2 growth, SYBR Green, 72 h; Potency, µM (titrated, usually from 28.9 µM), for the others: at the highest dose activity, negative = inhibition, usual class: inhibitors; 120,000 tested, 4.3% active; active = well fitted inhibition curve with a large enough effect;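 note: plate controls were DMSO vehicle for no effect and reference drug for full effect; nearly all actives have a fitted effect of over 65% in size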
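Readout: SYBR Green fluorescence, 485 nm excitation, 535 nm emission, after ~16 h lysis at 37C. Before that, Dd2-infected red cells (2.5% hematocrit) grew 72 h with compound, 29 uM top final concentration.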
* marks the source's active call; other numbers are inactive results; i = inactive; [ ] = another dose, or the depositor's remark. This excerpt belongs to a sample that is enriched for hits. Potency is the fitted concentration of half-maximal effect.

SMILES	Pf Dd2 growth
CCCN1CCN(CCCNC(=O)c2cc3c(s2)-c2ccccc2OC3)CC1	i
C=Cc1ccc(Cn2c(=O)c(-c3noc(C)n3)c3n(c2=O)CCCCC3)cc1	i
Cc1noc(C)c1-c1cc(-c2ccc(CO)cc2)cn2cncc12	-22.7%[44.1 µM]
CCCCN(CC)CCNC(=O)c1cc2c(=O)[nH]c3ccccc3c2n1C	i
COC[C@@H]1CN(C(=O)c2cccc(C)n2)C[C@H]1c1nc(C2CC2)no1	-0.9%
CCOC(=O)c1c(NC(=O)COc2ccc(Br)cc2)sc(C(C)=O)c1C	i
COc1ccc(CNC(=O)c2cc3cc4ccc(C)cc4nc3o2)cc1	i
COCCN1C(=O)c2ccccc2C(C(=O)Nc2nnc(C)s2)C12CCCCC2 (stereo not drawn)	-15.7%
CC(C)c1noc(C2CCCN(C(=O)c3ccc4cccc(F)c4n3)C2)n1 (stereo not drawn)	-2.2%
Cc1cc(N)c(-n2cc3c(c2-c2ccc(Br)cc2)c(=O)n(C)c(=O)n3C)cc1C	-18.1%
COc1ccc(-c2nn(-c3ccccc3)cc2CN2CCN(C)CC2)c(F)c1	10µM*
COc1cccc([S+](=O)([O-])N2CCC3(CC2)C(=O)NN=C3C2CC2)c1	9.3%
Cc1ccc(NC(=O)/C(C#N)=C/c2ccccc2Cl)cc1C	18.5%
COc1ccc(NC(=O)C2CN(S(C)(=O)=O)CC23CCCCC3)c(OC)c1 (stereo not drawn)	i
O=C(CSc1nc2c([nH]c3ccccc32)c(=O)n1-c1ccccc1F)Nc1ccccc1C(F)(F)F	10µM*
O=S(=O)(NC1CCc2nnc(C3CC3)n2CC1)c1ccc2c(c1)OCCO2 (stereo not drawn)	i
O=C(CC1CCN(C(=O)Nc2ccccc2F)C1)NC1CC1 (stereo not drawn)	1.4%
CCc1noc(-c2nc(Cc3cccc(F)c3)no2)n1	i
CCOc1ccccc1NC(=O)N1CCC(Cc2noc(C3CCOCC3)n2)C1 (stereo not drawn)	7.94µM*
C[S+](=O)([O-])c1ccc(-c2nc(C(=O)NCc3ccc(F)cc3)n3ccncc23)cc1	11.2µM*
COC[C@@H]1[C@H](NC(=O)c2cc(N3CCCCC3)ccc2Cl)[C@@H]2CCO[C@H]12	-3.1%
COc1ccc(F)c(CN2CCCC3(CCN(C(=O)c4cccc(C)n4)C3)C2)c1 (stereo not drawn)	-17.2%
COc1cc(C)cc(-c2cc(C(=O)O)cc(S(=O)(=O)N3CCOCC3)c2)c1OC	-13.1%
CCc1ccc(NC(=O)CSc2nc(-c3ccc(C)cc3)nc3c2Cc2c(CO)cnc(C)c2O3)cc1	-27.2%
CCCCN(Cc1ccccc1)S(=O)(=O)c1cc(Br)cc2c1N(C(C)=O)CC2	i
SMILES	Pf Dd2 growth
Fc1ccc(-c2noc(-c3ncn4c3COC(c3ccccc3Cl)C4)n2)cc1 (stereo not drawn)	-20.7%
COc1cc(-c2ccc(C)s2)cc2c1OCCNC2	-8.2%
O=C(c1ccc2c(c1)OCO2)N1CCn2c(nnc2-c2ccncc2)C1	6.9%
CC(=O)N[C@@H]1CN(Cc2ccc(F)c(Br)c2)C[C@H]1CO	-25.7%
CC(=O)c1cccc(NC(=O)CCCSc2nc(-c3ccco3)cc(C(F)(F)F)n2)c1	3.0%
Cc1cccc(-c2nocc2CCC(=O)NC2CCN(Cc3ccccc3)CC2)c1	i
Cc1nnc([C@H]2CCN(Cc3ncc[nH]3)C2)o1	i
CCOc1ccc(-c2cc(C(=O)N3CCCC3c3nncn3C(C)C)[nH]n2)cc1 (stereo not drawn)	-11.5%
COC(=O)c1ccc(Cl)cc1NC(=O)N1CCC(CN2CCC(C)CC2)CC1	10µM*
CCCNC(=O)C1COC2(CCN(C(=O)c3ccccc3F)CC2)N1C(=O)c1cccc(F)c1 (stereo not drawn)	2.6%
COc1ccc(NC(=O)c2cc3sc(C)c(CN4CCCCC4)c3[nH]2)cc1OC	2.24µM*
CC1=C(C(=O)OC(C)C)C(c2ccccc2C)N2C(CC(=O)NC3CC3)=CSC2=N1 (stereo not drawn)	7.94µM*
Cn1cccc1CN1CCC2(CC1)C(=NC1CCCCC1)NC(=O)N2c1cccnc1	53.5%
COC(=O)C1CCN(C(=O)CC(c2ccccc2)c2ccccc2Cl)CC1 (stereo not drawn)	-2.1%
Cc1cccc(OCCc2noc(C3CCCCN3C(=O)c3ccc(C)nc3)n2)c1 (stereo not drawn)	-21.6%
CNc1nc(N2C[C@H]3CN(CCCOC)C[C@@]3(C(=O)O)C2)ncc1F	-5.1%
COc1cncc(N2CC3(COCC(=O)N(Cc4cccc(OC(F)(F)F)c4)C3)C2)c1	i
Cc1ccc2nc(COCC(=O)N3CCn4nc(CO)cc4C3)[nH]c2c1	-20.6%
C(Cc1noc(C2CNC2)n1)OCC1CC1	5.01µM*
Cc1cccc(NC(=O)Cn2c(=O)c(-c3noc(C)n3)c3n(c2=O)CCCC3)c1	8.1%
Cn1cnc2cc(-c3cccc(F)c3)cc(C(=O)NCc3cccnc3)c21	-16.6%[44.1 µM]
O=C1CC(c2ccccc2)N(C(=O)C2CC2)CCCN(C(=O)c2cccs2)CCN1 (stereo not drawn)	-17.9%
O=C(C1CC1)N1CCc2cc(Br)cc(S(=O)(=O)N3CCN(c4cccc(Cl)c4)CC3)c21	-6.8%
CCc1ccc(-c2nn(CC(=O)Nc3ccccc3)c3c2cnc2ccc(F)cc23)cc1	10.4%
COc1ccc(-c2cc(N3CCC(NC(=O)c4cc(C)cc(C)c4)C3)n[nH]2)cc1 (stereo not drawn)	i
SMILES	Pf Dd2 growth
Cc1ccc(Cl)cc1N1CCN(C(=O)CCNS(=O)(=O)c2ccc3c(c2)CCN3C(=O)C2CC2)CC1	-7.1%
COc1cc2c(cc1OC)C(CC(=O)O)N(C(=O)Nc1cc(OC)c(OC)c(OC)c1)CC2 (stereo not drawn)	i
CCCOc1ccc(CNC(=O)c2ccc(-n3c(C)cc4c3CCC(C)C4)cc2)cc1 (stereo not drawn)	432.1%[5.79 µM]
CCCN1C(=O)c2[nH]nc(-c3ccccc3O)c2C1c1ccc(OCc2ccccc2)c(OC)c1 (stereo not drawn)	10µM*
O=C(NCCCN1CCCCC1)c1ccc2c(c1)sc1nc(-c3ccc(F)cc3)cn12	2.82µM*
COC(=O)c1ccc(OCC2c3cc(OC)c(OC)cc3CCN2C(=O)c2ccccc2F)cc1 (stereo not drawn)	10µM*
CCCCCOc1ccc(C2c3c(oc4ccccc4c3=O)C(=O)N2c2nc(C)c(C)s2)cc1OCC (stereo not drawn)	83.2%
CN1CC(=O)N(C2CCCC2)Cc2c1ncnc2N1CCOCC1	5.3%[44.1 µM]
COCCOCC1(CNC(=O)COc2ccccc2)C[C@@H](O)[C@@H](O)C1 (stereo partly drawn)	-7.7%[44.1 µM]
C[S+](=O)([O-])N1CCC(Cn2ccc3c(N4CCOCC4)nc(-c4ccc(F)cc4)cc32)CC1	-12.2%
COc1ccccc1-c1cc2nc(C)c(CCC(=O)Nc3cc(C)ccc3C)c(C)n2n1	-15.4%
COCC(=O)N(C1CCOCC1)C1CCN(S(=O)(=O)c2c(C)nn(C)c2C)CC1	-9.5%
COc1ccc(NC(=O)NC[C@H]2O[C@@H]3C[C@@H](CC(=O)NCc4nccn4C)O[C@@H]3[C@@H]2O)cc1	24.0%
Cc1cc(C)cc(NC(=O)c2nnn(Cc3cccc(Br)c3)c2N)c1	i
CCC(=O)Nc1ccc(C2(C(=O)N(C)C)CCC2)cc1	3.3%
COc1ccc(CN2C[C@@H](CN3CCCCC3)[C@@H](CO)C2)cc1O	-10.2%
COc1ccc(-c2onc(C)c2C(=O)N2CCC(Cc3ccc(F)cc3)CC2)cc1	-5.2%
CCN(CC)Cc1cc(C2CC(=O)Nc3n[nH]c(C(=O)O)c32)ccc1OC (stereo not drawn)	-8.6%
Cc1cnn(CCC(=O)N2CCc3nn(CC#N)c(=O)n3CC2)c1	2.3%
CCN(C(=O)Cn1cnc2onc(-c3ccc(F)cc3)c2c1=O)c1ccc(OC)cc1	11.2µM*
CCOC(=O)c1c(C)oc2nc(C)nc(Nc3cccc(OC)c3)c12	-8.7%
Cn1c(CNC(=O)c2ccc3nccn3c2)nc2cc(C(F)(F)F)ccc21	-25.1%
O=C(Nc1nc2n(n1)C(c1ccc(F)cc1)C=C(c1ccccc1)N2)c1cccc([N+](=O)[O-])c1 (stereo not drawn)	3.16µM*
CCN1C(=O)c2ccccc2S(=O)c2ccc(C(=O)NCc3ccc(C)cc3)cc21 (stereo not drawn)	-24.2%
